Test results taken from ChEMBL document CHEMBL3988442, “University of Dundee, Small-Polar-MMV Screening Library” (2021).
For some of these results: Measured potencies and affinities stand elsewhere.

Columns and labels:
Design in all cases: scale not given: direction of the effect not stated beside the values
[1] = target: Protein translocase subunit SecA (Escherichia coli (strain K12)) (UniProt P10408); experiment: Assay to Identify E. coli SecA ATPase Inhibitors; type: functional; conditions: 30 µM
Chain of Protein translocase subunit SecA (Escherichia coli (strain K12)) (P10408 whole entry): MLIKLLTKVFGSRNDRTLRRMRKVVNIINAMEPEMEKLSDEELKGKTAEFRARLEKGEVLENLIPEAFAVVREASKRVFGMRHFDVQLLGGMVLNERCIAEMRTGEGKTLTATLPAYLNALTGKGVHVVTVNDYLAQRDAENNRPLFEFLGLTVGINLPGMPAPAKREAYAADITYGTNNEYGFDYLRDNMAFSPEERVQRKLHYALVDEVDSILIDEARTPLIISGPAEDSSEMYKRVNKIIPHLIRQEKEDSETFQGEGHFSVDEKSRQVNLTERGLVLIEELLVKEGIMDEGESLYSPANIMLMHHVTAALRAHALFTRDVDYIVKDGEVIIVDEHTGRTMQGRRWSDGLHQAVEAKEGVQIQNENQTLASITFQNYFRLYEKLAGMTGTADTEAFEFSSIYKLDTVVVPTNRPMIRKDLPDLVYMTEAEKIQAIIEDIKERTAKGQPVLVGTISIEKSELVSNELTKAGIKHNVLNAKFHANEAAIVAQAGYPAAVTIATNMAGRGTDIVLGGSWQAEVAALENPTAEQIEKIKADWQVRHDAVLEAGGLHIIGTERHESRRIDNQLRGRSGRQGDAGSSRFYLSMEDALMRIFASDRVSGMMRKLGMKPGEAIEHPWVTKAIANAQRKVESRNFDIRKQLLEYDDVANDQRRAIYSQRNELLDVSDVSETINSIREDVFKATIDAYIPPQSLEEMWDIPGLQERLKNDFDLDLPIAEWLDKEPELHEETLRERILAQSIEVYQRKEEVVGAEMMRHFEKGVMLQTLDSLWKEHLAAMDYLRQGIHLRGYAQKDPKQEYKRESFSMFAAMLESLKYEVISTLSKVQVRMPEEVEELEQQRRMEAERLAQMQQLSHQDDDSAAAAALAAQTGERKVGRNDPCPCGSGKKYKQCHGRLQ

[2] = target: T1, Ubiquitin-activating enzyme e1, putative (Leishmania donovani (strain BPK282A1)) (UniProt E9BSI1); experiment: Leishmania donovani Ubiquitin Activating Enzyme (LdE1); type: functional; conditions: 30 µM
T1 sequence (whole entry): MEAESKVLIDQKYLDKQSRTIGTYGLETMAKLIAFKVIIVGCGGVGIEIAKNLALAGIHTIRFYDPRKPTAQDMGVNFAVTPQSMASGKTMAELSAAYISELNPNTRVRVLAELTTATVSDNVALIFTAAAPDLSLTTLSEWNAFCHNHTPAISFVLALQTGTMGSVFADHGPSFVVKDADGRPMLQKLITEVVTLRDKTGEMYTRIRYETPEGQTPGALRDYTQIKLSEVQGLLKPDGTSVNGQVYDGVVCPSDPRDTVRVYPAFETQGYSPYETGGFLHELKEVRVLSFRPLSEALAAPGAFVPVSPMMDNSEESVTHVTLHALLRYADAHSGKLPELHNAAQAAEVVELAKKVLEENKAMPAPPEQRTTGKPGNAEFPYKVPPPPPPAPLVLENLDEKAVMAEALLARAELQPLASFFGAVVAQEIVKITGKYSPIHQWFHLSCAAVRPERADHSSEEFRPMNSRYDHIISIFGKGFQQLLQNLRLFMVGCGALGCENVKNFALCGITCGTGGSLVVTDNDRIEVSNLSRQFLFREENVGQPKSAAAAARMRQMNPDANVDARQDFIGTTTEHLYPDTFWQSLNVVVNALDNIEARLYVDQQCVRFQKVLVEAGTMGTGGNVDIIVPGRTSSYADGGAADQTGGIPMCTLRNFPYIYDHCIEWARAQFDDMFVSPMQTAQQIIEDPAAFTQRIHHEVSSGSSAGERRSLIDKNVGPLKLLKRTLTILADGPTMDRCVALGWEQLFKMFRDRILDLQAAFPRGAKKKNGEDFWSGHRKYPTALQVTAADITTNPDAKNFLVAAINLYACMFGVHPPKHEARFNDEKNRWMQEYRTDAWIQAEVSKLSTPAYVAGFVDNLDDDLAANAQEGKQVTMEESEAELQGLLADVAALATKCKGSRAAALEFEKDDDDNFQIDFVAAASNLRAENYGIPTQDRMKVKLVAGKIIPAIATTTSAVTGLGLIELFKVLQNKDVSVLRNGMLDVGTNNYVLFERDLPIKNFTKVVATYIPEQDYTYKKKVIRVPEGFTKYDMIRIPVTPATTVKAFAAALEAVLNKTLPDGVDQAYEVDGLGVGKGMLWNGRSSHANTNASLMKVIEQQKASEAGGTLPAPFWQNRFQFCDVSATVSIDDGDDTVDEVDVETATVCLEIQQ

[3] = target: AMP-activated protein kinase, AMPK (Homo sapiens) (UniProt P54646+O43741+P54619+Q9UGJ0+Q9Y478+Q13131+Q9UGI9); experiment: AMP-dependent Kinase enzyme assay. An in vitro enzyme assay that detects ADP turnover that is directly proportional to AMPK activity. This uses naive AMPK that is activated during the assay with MK-8722; type: functional; conditions: 30 µM
[4] = target: Sialic acid-binding Ig-like lectin 9 (Homo sapiens) (UniProt Q9Y336); experiment: Hs-Siglec9 ALPHAscreen SOP 20170721; conditions: 10 µM
Chain of Sialic acid-binding Ig-like lectin 9 (Homo sapiens) (Q9Y336 whole entry): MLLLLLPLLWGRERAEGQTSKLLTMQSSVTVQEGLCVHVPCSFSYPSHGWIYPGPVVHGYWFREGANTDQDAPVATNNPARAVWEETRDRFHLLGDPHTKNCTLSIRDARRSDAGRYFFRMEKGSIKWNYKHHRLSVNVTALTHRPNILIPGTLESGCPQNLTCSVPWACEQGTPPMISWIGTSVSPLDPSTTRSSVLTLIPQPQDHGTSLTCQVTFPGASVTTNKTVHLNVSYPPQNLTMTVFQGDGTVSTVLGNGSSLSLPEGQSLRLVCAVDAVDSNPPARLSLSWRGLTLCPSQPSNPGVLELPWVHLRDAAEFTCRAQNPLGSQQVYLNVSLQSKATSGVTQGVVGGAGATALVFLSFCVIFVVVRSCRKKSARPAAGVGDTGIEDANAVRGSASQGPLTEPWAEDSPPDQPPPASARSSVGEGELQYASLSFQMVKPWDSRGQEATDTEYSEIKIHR

Trypanosoma cruzi = experiment: Trypanosoma cruzi phosphomannomutase and mannose-1-phosphate guanylyltransferase assay; type: functional; conditions: 10 µM
[5] = target: T2, Arginase-2, mitochondrial (Homo sapiens) (UniProt P78540); experiment: in vitro enzyme assay to detect the production of urea directly proportional to the activity of Arginase II; type: functional; conditions: 33.3 µM; further: in the data most compounds retested in dose-response had high values
T2 sequence (whole entry): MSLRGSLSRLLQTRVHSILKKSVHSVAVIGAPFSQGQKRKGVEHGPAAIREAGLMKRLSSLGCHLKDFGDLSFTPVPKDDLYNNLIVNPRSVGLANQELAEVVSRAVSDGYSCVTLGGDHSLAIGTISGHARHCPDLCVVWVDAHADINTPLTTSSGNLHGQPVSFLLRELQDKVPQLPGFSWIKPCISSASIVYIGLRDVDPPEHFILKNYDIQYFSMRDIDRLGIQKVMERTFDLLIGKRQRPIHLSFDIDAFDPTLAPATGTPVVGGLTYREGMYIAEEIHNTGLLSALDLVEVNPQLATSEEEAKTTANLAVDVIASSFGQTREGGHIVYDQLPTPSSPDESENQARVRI

[6] = target: T3, Proteasome subunit beta (Trypanosoma cruzi) (UniProt O96673); experiment: Trypanosoma cruzi proteasome chymotrypsin-like activity (TcProtChymo) assay.; further: in the data most compounds retested in dose-response had high values; type: functional; conditions: 9.37 µM
T3 sequence (whole entry): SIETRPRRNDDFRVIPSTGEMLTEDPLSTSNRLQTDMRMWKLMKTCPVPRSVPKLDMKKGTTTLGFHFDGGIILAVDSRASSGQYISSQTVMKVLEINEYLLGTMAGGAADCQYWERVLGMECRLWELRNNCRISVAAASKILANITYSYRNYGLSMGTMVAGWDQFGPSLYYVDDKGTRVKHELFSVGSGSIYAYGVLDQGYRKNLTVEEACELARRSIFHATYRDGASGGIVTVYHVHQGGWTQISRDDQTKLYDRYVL

Homo sapiens = species on record: Homo sapiens; experiment: To identify inhibition of the IFN signalling (Jak-Stat) pathway via expression of an eGFP reporter gene under the control of an IFN-stimulated response element (ISRE) containing MxA promoter.; type: functional; conditions: 30 µM
[7] = target: T4, Tyrosyl-tRNA synthetase, putative (Trypanosoma cruzi (strain CL Brener)) (UniProt Q4DSP6); experiment: Trypanosoma cruzi tyrosyl tRNA synthetase (TcYRS) _High Tyrosine SOP; type: functional; conditions: 30 µM; further: in the data most compounds retested in dose-response had high values
T4 sequence (whole entry): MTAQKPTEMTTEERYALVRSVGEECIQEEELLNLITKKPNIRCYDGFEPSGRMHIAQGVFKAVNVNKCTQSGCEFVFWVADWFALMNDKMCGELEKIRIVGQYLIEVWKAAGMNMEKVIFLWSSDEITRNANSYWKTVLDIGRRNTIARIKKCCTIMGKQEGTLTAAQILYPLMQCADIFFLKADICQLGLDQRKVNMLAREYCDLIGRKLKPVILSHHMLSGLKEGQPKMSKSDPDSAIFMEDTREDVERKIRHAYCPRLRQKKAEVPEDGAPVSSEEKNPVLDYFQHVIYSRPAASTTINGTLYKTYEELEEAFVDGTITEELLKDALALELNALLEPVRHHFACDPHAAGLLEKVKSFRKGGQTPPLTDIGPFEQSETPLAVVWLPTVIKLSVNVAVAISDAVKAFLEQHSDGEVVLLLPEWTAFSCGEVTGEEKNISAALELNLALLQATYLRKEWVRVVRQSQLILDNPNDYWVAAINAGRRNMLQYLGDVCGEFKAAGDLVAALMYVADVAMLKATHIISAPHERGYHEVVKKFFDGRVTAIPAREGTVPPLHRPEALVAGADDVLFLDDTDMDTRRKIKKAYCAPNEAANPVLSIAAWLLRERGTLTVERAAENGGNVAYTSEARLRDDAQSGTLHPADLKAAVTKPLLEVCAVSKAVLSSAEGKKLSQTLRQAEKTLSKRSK

[8] = target: T4, Tyrosyl-tRNA synthetase, putative (Trypanosoma cruzi (strain CL Brener)); experiment: Trypanosoma cruzi tyrosyl tRNA synthetase (TcYRS) SOP; type: functional; conditions: 30 µM
[9] = target: Chromo domain-containing protein 1 (Saccharomyces cerevisiae (strain ATCC 204508 / S288c) (Baker's yeast)) (UniProt P32657); experiment: ScCHD-1 Enzyme Inhibition Assay; type: functional; conditions: 30 µM; further: in the data most compounds retested in dose-response had high values
Chain of Chromo domain-containing protein 1 (Saccharomyces cerevisiae (strain ATCC 204508 / S288c) (Baker's yeast)) (P32657 whole entry, the tested form may be a part): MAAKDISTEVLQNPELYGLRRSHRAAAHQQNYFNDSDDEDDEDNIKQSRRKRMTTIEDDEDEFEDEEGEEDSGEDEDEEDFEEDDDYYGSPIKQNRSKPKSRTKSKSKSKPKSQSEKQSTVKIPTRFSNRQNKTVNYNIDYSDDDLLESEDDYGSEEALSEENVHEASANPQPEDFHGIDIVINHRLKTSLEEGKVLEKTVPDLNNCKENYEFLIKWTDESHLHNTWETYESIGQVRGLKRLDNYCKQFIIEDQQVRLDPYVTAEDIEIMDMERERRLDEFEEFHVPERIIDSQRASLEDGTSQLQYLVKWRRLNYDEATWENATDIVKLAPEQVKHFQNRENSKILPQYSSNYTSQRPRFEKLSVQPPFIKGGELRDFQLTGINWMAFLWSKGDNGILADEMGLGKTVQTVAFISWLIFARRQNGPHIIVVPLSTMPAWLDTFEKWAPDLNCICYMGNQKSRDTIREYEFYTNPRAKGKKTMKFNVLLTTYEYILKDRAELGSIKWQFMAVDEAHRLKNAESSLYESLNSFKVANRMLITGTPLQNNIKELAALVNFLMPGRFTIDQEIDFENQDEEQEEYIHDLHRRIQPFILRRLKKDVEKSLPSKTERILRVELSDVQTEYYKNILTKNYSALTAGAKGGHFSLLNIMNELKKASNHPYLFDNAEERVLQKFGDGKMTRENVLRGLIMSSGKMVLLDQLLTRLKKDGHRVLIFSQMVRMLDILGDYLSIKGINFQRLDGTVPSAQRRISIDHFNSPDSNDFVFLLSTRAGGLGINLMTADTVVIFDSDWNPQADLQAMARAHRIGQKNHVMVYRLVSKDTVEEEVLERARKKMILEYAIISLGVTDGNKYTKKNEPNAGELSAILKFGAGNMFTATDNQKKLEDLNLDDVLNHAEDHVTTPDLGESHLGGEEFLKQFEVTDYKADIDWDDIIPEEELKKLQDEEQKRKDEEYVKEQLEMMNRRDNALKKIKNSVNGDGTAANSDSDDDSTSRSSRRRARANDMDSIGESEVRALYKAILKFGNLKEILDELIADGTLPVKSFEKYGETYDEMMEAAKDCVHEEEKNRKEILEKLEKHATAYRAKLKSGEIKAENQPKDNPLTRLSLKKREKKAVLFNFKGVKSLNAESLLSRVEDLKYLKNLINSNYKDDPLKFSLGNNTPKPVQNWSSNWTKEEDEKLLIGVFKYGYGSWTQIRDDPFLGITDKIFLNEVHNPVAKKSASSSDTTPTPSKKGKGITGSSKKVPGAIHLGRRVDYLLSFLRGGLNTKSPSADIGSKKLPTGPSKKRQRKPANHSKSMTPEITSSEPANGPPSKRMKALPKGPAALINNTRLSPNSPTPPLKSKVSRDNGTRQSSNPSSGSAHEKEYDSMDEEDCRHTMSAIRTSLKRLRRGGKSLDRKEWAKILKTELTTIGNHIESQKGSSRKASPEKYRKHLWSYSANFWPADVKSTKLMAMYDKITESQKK

`CC(=O)c1c(F)cccc1N1CCC(CS(N)(=O)=O)CC1` gave a Percent Effect [1] of -2%, a Percent Effect [2] of -2.74% and a Percent Effect [3] of 4.36%. It also gave a Percent Effect [4] of -0.254%, a Percent Effect (Trypanosoma cruzi) of 0.595% and a Percent Effect [5] of -2%. It also gave a Percent Effect [6] of 10.4%, a Percent Effect (Homo sapiens) of 3.02% and a Percent Effect [7] of 4.17%. The Percent Effect [8] was 3.7% and the Percent Effect [9] was -2.94%.
`Cc1cc(CN2CCOC(CN(C)C)C2)no1` (stereo not drawn) was tested, and the Percent Effect [1] was -5.93%, the Percent Effect [2] was 5.41% and the Percent Effect [3] was -1.25%. The Percent Effect [4] was 0.559%, the Percent Effect (Trypanosoma cruzi) was -4.92% and the Percent Effect [5] was 1.66%. The Percent Effect [6] was -2.15%, the Percent Effect (Homo sapiens) was 14.9% and the Percent Effect [7] was 1.98%. For the same compound, the Percent Effect [8] was 1.22% and the Percent Effect [9] was 6.53%.
For `COCCN(C)C(=O)c1ccc(OC)cc1O`, the Percent Effect [1] was -7.04%, the Percent Effect [2] was 0% and the Percent Effect [3] was 0.346%. For the same compound, the Percent Effect [4] was 2.75%, the Percent Effect (Trypanosoma cruzi) was -4.17% and the Percent Effect [5] was 2.4%. For the same compound, the Percent Effect [6] was 18.2%, the Percent Effect (Homo sapiens) was 8.7% and the Percent Effect [7] was 4.17%. For the same compound, the Percent Effect [8] was 8.64% and the Percent Effect [9] was 3.68%.
`CC1CCN(CCNC(=O)C2CCN(S(N)(=O)=O)CC2)CC1` showed a Percent Effect [1] of -1.93%, a Percent Effect [2] of 9.72% and a Percent Effect [3] of -5.79%. For the same compound, the Percent Effect [4] was -4.04%, the Percent Effect (Trypanosoma cruzi) was -3.4% and the Percent Effect [5] was 1.77%. The Percent Effect [6] was 10%, the Percent Effect (Homo sapiens) was 3.48% and the Percent Effect [7] was 2.1%. It also gave a Percent Effect [8] of 5.13% and a Percent Effect [9] of -2.96%.
Compound `CC1CN(CC(=O)Nc2nncs2)CCN1Cc1nccn1C` (stereo not drawn) has a Percent Effect [1] of -6.24%, a Percent Effect [2] of 8.11% and a Percent Effect [3] of -5.38%. It also gave a Percent Effect [4] of -3.66%, a Percent Effect (Trypanosoma cruzi) of -2.69% and a Percent Effect [5] of 0.924%. It also gave a Percent Effect [6] of 4.67%, a Percent Effect (Homo sapiens) of 12% and a Percent Effect [7] of 4.95%. It also gave a Percent Effect [8] of 6.1% and a Percent Effect [9] of 8.11%.
For `NC(=O)c1ccc2c(c1)nc1n2CCN(Cc2ccco2)C1`, the Percent Effect [1] was -3.62%, the Percent Effect [2] was 21.1% and the Percent Effect [3] was 5.96%. The Percent Effect [4] was 1.24%, the Percent Effect (Trypanosoma cruzi) was 3.02% and the Percent Effect [5] was -2.37%. The Percent Effect [6] was 9.49%, the Percent Effect (Homo sapiens) was 1.88% and the Percent Effect [7] was 5.32%. For the same compound, the Percent Effect [8] was 5.2% and the Percent Effect [9] was 34.5%.
Compound `Cc1nc(-c2ccccc2)n(CC(=O)NCC(C)C)n1` has a Percent Effect [1] of -1.39%, a Percent Effect [2] of 13.5% and a Percent Effect [3] of -9.59%. The Percent Effect [4] was -7.18%, the Percent Effect (Trypanosoma cruzi) was -7.08% and the Percent Effect [5] was -4.01%. For the same compound, the Percent Effect [6] was 1.62%, the Percent Effect (Homo sapiens) was 19.8% and the Percent Effect [7] was 5.42%. The Percent Effect [8] was 13.6% and the Percent Effect [9] was -5.55%.
With `COc1cccc(COCC(=O)N2CCCC(c3cc(C)[nH]n3)C2)c1` (stereo not drawn) the Percent Effect [1] was -3.58%, the Percent Effect [2] was 13.5% and the Percent Effect [3] was -9.62%. The Percent Effect [4] was 3.3%, the Percent Effect (Trypanosoma cruzi) was -2.92% and the Percent Effect [5] was -0.401%. It also gave a Percent Effect [6] of 2.7%, a Percent Effect (Homo sapiens) of 10.1% and a Percent Effect [7] of 11.3%. The Percent Effect [8] was 16.1% and the Percent Effect [9] was -4.89%.
